Experiment [1] can be described thus: CCTE_Padilla_ZF_Score.Tail: CCTE's 144 Hour Post-fertilization zebrafish Assay Score for Tail Malformation, Padilla Lab (AID 2284414). In outline: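 Tail malformations were scored at 6 dpf by two blinded assessors under a stereo microscope. Chorionated embryos had been exposed from 6-8 hpf in sealed wells of 10% Hanks' at 26 C, then rinsed free of chemical at 5 dpf.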

The nature of experiment [2]: CCTE_Padilla_ZF_Score.Blood_pooling: CCTE's 144 Hour Post-fertilization zebrafish Assay Score for Blood Pooling, Padilla Lab (AID 2284415). In outline: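 Blood pooling was scored at 6 dpf under a stereo microscope by two blinded assessors, fitted upward against DMSO. Single embryos were dosed at 6–8 hpf in 10% Hanks', kept sealed at 26C (14:10 h cycle) and rinsed at 5 dpf.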

A short description of experiment [3]: CCTE_Padilla_ZF_Score.Any: CCTE's 144 Hour Post-fertilization zebrafish Assay Score for Any Mortality or Malformation, Padilla Lab (AID 2284416). An outline of the steps:
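Wild-type zebrafish embryos with chorions, one per well in 10% Hanks' from 6–8 hpf, dosed in sealed plates at 26 C, 14:10 h light:dark; rinsed at 5 dpf; blinded scoring at 6 dpf for death or malformation, versus DMSO.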

The test system of experiment [4] is TTR (gene 7276). The experiment in a line: CCTE_GLTED_hTTR_0.125uM: CCTE's human Transthyretin (hTTR) Inhibition Assay, with 0.125uM TTR, Great Lakes Toxicology and Ecology Division (GLTED) Lab (AID 2284431).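 Note: hits lower the fluorescence signal relative to DMSO baseline.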 In outline: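 Fluorescence (380 ex, 475 em) reported the ANSA probe remaining bound to 0.125uM human transthyretin. Chemicals were incubated with the protein for 2 hours; activity was scored as loss of signal against DMSO negative control.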

The source made the active and inactive calls. Rule for the calls: active = hit-call score of the fitted dose curve at least 0.9, where 1 is the maximum; inactive = score below 0.9.

Here are results for 35 compounds from PubChem BioAssay (EPA / NIEHS).

For the compound `FC(F)(F)C(F)(F)C(F)(F)N(C(F)(F)C(F)(F)C(F)(F)F)C(F)(F)C(F)(F)C(F)(F)F`, the result in experiment [1], in experiment [2] and in experiment [3] was inactive.

On to `O=C(O)C(F)(F)C(F)(F)OC(F)(F)F`, for which the outcome in experiment [1], in experiment [2] and in experiment [3] was inactive.

On to `OCC(F)(F)C(F)(F)C(F)(F)C(F)(F)C(F)(F)C(F)(F)F`, for which, in experiment [1], the result was inactive. Also, the AC50 in experiment [2] is 93.7 µM (active); in experiment [3], 80.5 µM (active).

With `FC(F)(F)C(F)(F)C(F)(F)C(F)(F)CCI`, the compound was classed as inactive in experiment [1], in experiment [2] and in experiment [3].

In the case of `O=P(O)(O)OCCC(F)(F)C(F)(F)C(F)(F)C(F)(F)C(F)(F)C(F)(F)F`, the result in experiment [1], in experiment [2] and in experiment [3] was inactive.

`O=C(O)C(F)(F)C(F)(F)F`: the result in experiment [1], in experiment [2] and in experiment [3] was inactive.

Turning to `C=C(C)C(=O)OCCC(F)(F)C(F)(F)C(F)(F)C(F)(F)C(F)(C(F)(F)F)C(F)(F)F`, the compound was classed as inactive in experiment [1], in experiment [2] and in experiment [3].

Take `O=S(=O)(OCC(F)F)C(F)(F)F`: the call in experiment [1], in experiment [2] and in experiment [3] was inactive.

With `CCO[Si](CCC(F)(F)C(F)(F)C(F)(F)C(F)(F)C(F)(F)C(F)(F)F)(OCC)OCC`, the outcome in experiment [1], in experiment [2] and in experiment [3] was inactive.

`CCCCCCCCC(F)(F)C(F)(F)C(F)(F)C(F)(F)C(F)(F)C(F)(F)F`: the result in experiment [1], in experiment [2] and in experiment [3] was inactive.

Take `OCC(F)(F)C(F)(F)C(F)(F)C(F)(F)C(F)(F)C(F)F`: the result in experiment [1], in experiment [2] and in experiment [3] was inactive.

`FC(F)(F)C(F)(F)C(F)(F)C(F)(F)C(F)(F)C(F)(F)C(F)(F)C(F)(F)F`: the outcome in experiment [1], in experiment [2] and in experiment [3] was inactive.

Turning to `O=C(CC(=O)C(F)(F)C(F)(F)F)C(F)(F)F`, the compound was classed as inactive in experiment [1], in experiment [2] and in experiment [3].

With `NC(=O)C(F)(F)C(F)(F)C(F)(F)C(F)(F)F`, the compound was called inactive in experiment [1], in experiment [2] and in experiment [3].

In the case of `FC(F)(F)C(F)(F)C(F)(F)C(F)(F)C(F)(F)C(F)(F)C(F)(F)Br`, the compound was classed as inactive in experiment [1], in experiment [2] and in experiment [3].

As for `FC(F)(I)C(F)(F)C(F)(F)C(F)(F)I`, the AC50 was 80.4 µM (active) in experiment [1] and 16.9 µM (active) in experiment [3]. Also, in experiment [2], the result was inactive.

Regarding `CC(C)(C)C(=O)CC(=O)C(F)(F)C(F)(F)C(F)(F)F`, the result in experiment [1] and in experiment [2] was inactive. In addition, the AC50 in experiment [3] was 26.6 µM (active).

With `C=C(C)C(=O)OCC(F)(F)C(F)(F)C(F)(F)C(F)(F)C(F)(F)C(F)(F)C(F)(F)F`, the compound was classed as inactive in experiment [1], in experiment [2] and in experiment [3].

With `O=C(O)C(F)(OC(F)(F)C(F)(OC(F)(F)C(F)(OC(F)(F)C(F)(F)C(F)(F)F)C(F)(F)F)C(F)(F)F)C(F)(F)F` (stereo not drawn), the result in experiment [1], in experiment [2] and in experiment [3] was inactive.

As to `OCC(F)(F)C(F)(F)C(F)(F)C(F)F`, the result in experiment [1], in experiment [2] and in experiment [3] was inactive.

Take `O=S(=O)(O)C(F)(F)C(F)(F)C(F)(F)C(F)(F)C(F)(F)C(F)(F)C(F)(F)F`: the AC50 was 31.2 µM (active) in experiment [1], 63.4 µM (active) in experiment [2] and 21.3 µM (active) in experiment [3].

With `OCCCC(F)(F)C(F)(F)C(F)(F)F`, the compound was classed as inactive in experiment [1], in experiment [2] and in experiment [3].

For `FC(F)(F)C(F)(F)C(F)(F)C(F)(F)C(F)(F)C(F)(F)CCS`, the outcome in experiment [1], in experiment [2] and in experiment [3] was inactive.

Turning to `FC(F)(Br)C(F)(F)C(F)(F)C(F)(F)C(F)(F)C(F)(F)Br`, the result in experiment [1], in experiment [2] and in experiment [3] was inactive.

Turning to `OCC(F)(F)C(F)(F)C(F)(F)F`, the compound was classed as inactive in experiment [1], in experiment [2] and in experiment [3].

Consider `C=C(C)C(=O)OCC(F)(F)C(F)(F)C(F)(F)F`, for which the compound was classed as inactive in experiment [1], in experiment [2] and in experiment [3].

`FC(F)(F)C(F)(F)C(F)(F)C(F)(F)C(F)(F)C(F)(F)CC1CO1` (stereo not drawn): the result in experiment [1], in experiment [2] and in experiment [3] was inactive.

Regarding `Cc1ccc(S(=O)(=O)OCC(F)(F)C(F)(F)C(F)(F)C(F)(F)C(F)(F)C(F)F)cc1`, the call in experiment [1] and in experiment [2] was inactive. Moreover, the AC50 in experiment [3] is 22.9 µM (active).

Regarding `FC(F)(F)C(F)(F)C(F)(F)C(F)(F)C(F)(F)CCI`, the outcome in experiment [1] and in experiment [2] was inactive. Further, the AC50 in experiment [3] was 31.9 µM (active).

Turning to `O=C(O)C(F)(F)C(F)(F)C(F)(F)C(F)(F)C(F)(F)C(F)(F)C(F)(F)C(F)(F)C(F)(F)C(F)F`, the call in experiment [1] and in experiment [2] was inactive. Moreover, in experiment [3], the AC50 is 15 µM (active).

Take `CCCCC(CC)COP(=O)(O)OCC(CC)CCCC` (stereo not drawn): in experiment [4], the AC50 is 5.44 µM (active).

Consider `OCCCC(F)(F)C(F)(F)C(F)(F)C(F)(F)C(F)(F)C(F)(F)C(F)(F)F`, for which the result in experiment [1] and in experiment [2] was inactive. Besides, the AC50 in experiment [3] is 38.7 µM (active).

Take `FC(F)(F)C(F)(F)C(F)(F)C(F)(F)C(F)(F)C(F)(F)C(F)(F)C(F)(F)CCS`: the compound was classed as inactive in experiment [1], in experiment [2] and in experiment [3].

In the case of `N=C(N)C(F)(F)C(F)(F)C(F)(F)C(F)(F)C(F)(F)C(F)(F)C(F)(F)F`, the result in experiment [1] and in experiment [2] was inactive. The AC50 in experiment [3] was 22.2 µM (active).

In the case of `O=C(O)C(F)(OC(F)(F)C(F)(OC(F)(F)C(F)(F)C(F)(F)F)C(F)(F)F)C(F)(F)F` (stereo not drawn), the result in experiment [1], in experiment [2] and in experiment [3] was inactive.
